Assay outcomes from PubChem BioAssay.
ERK EGF inh = qHTS Assay for Inhibitors of the ERK Signaling Pathway using a Homogeneous Screening Assay; Stimulation with EGF; HEK293-V1b, EGF-stimulated phospho-ERK AlphaScreen; Potency, µM (top dose mostly 11.5 µM), for inactives: at the highest dose activity change, negative = inhibition, usual class: inhibitors; 0.41% of 130,000 active; AID 1454, 2008; active = well fitted inhibition curve with a large enough effect;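 also: plate controls were stimulated vehicle wells for no effect and unstimulated vehicle basal for full effect; nearly all actives have a fitted effect of over 55% in size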
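Homogeneous cell-based phospho-ERK assay: HEK293/V1b cells in 1% FBS, compound 30 min then EGF 5 min, AlphaScreen luminescence. Activity normalized between DMSO and 25 nM EGF controls; AC50 from Hill modelling.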
* marks the source's active call; other numbers are inactive results; ! = a repeat was not active; [ ] = dose if it differs, or a comment. Shown is part of a subset that was picked to be rich in hits. Potency is read from the fitted curve at half-maximal effect.

SMILES | ERK EGF inh
COc1cccc([C@@H]2Oc3ccc(OC)cc3C(=O)[C@H]2OC(=O)NCCc2ccc(OC)c(OC)c2)c1 | -4%
Cc1cc(C)cc(-c2cc3c(c(-c4c(O)c(-c5cc(C)cc(C)c5)cc5c4CCCC5)c2O)CCCC3)c1 | -6%
CC1CCCN(C2=C(NS(=O)(=O)c3ccc(Cl)cc3)C(=O)c3ccccc3C2=O)C1 (centres undefined) | 10µM*
Cc1nnc(SCC(=O)N/N=C/c2ccc(-c3ccc(C)c(Cl)c3)o2)s1 | 2%
Cc1ccc2c(c1)S/C(=C/c1ccc[n+](C)c1)N2CCO | -5%
O=C(O)CCCC/C=C\C[C@@H](O)/C=C/C=C/C=C\[C@@H](O)CCCC(=O)O | 3%
C[C@@H](O)CCC[C@H](O)/C=C/[C@H]1[C@H](O)CC(=O)[C@@H]1C/C=C\CCCC(=O)O | -10%
CCC1=C2CC[C@H]3C(=O)N(c4ccccc4)C(=O)[C@H]3[C@H]2[C@@]2(C)C(=O)N(Cc3ccccc3)C(=O)N2C1=O | 7%
CN1CCN(CC(O)COCCOc2ccc(Br)cc2)CC1 (centres undefined) | -3%
COc1ccc2c(c1)O[C@@H](c1ccc3c(c1)OCO3)[C@H](OC(=O)NS(=O)(=O)c1ccc(C)cc1)C2=O | -4%
COc1ccc2c(c1)O[C@H](c1ccc3c(c1)OCO3)[C@@H](OC(=O)NCc1ccco1)C2=O | -8%
COc1ccc(NC(=O)Cn2ncc(Cl)c(Cl)c2=O)cc1S(=O)(=O)N1CCOCC1 | -7%
OC(CN1CCNCC1)Cn1c2ccc(Br)cc2c2cc(Br)ccc21 (centres undefined) | 28µM*
COc1cccc([C@@H]2Oc3ccc(Br)cc3C[C@H]2OC(=O)N[C@H](C)C2CCCCC2)c1 | -19%
COc1ccc(C(=O)Nc2nc(-c3cccs3)c(NC(C)=O)s2)cc1 | 1%
CN1CCN(c2ccc(NC(=O)COc3ccccc3[N+](=O)[O-])cc2)CC1 | -6%
CC1(C)C(=O)C2C[C@]3(O)C4=CC(=O)OC(c5ccoc5)[C@]4(C)CCC3[C@](C)(C2=O)C1CC(=O)O (some centres undefined) | 3%
CC(C)C[C@H](NC(=O)c1[nH]cnc1C(=O)Nc1ccc(CNC(=O)OC(C)(C)C)cc1)C(=O)OCc1ccccc1 | -12%[57.5 µM]
Cc1cc2ccccn2c1C(=O)c1ccc(NN)c([N+](=O)[O-])c1 | 25µM*
CC(=O)OC[C@@]12C(=O)[C@@H](O)[C@@H](C)[C@]3(C[C@@H](c4ccoc4)O[C@@H]3OC(C)=O)[C@H]1CCC[C@]21CO1 | -7%
COc1cc(COCC(O)CN2CCN(CCN3C(=O)c4cccc5cccc(c45)C3=O)CC2)cc(OC)c1OC (centres undefined) | 5%
O=C(c1cc([N+](=O)[O-])cc([N+](=O)[O-])c1)N(c1ccccn1)c1ccccn1 | -2%
COC(=O)C1(C(C)=O)CC2=CC[C@@H]3C(=O)N(c4ccccc4)C(=O)[C@@H]3[C@@H]2Cc2ccccc2[C@@H]1C[N+](=O)[O-] (some centres undefined) | -15%
C=N[C@H](C(=O)N[C@@H]1C(=O)N2[C@@H]1SC(C)(C)[C@@H]2C(=O)O)c1ccccc1 | -6%[25.7 µM]
CC(/C=C/c1ccccc1)=N/NC(=O)c1cc([N+](=O)[O-])cc([N+](=O)[O-])c1 | 29%
SMILES | ERK EGF inh
COC(=O)[C@H](Cc1ccccc1)NC(=O)O[C@@H]1C(=O)c2ccc(OC)cc2O[C@H]1c1cccc(C(F)(F)F)c1 | 2%
C[C@H](NC(=O)c1[nH]cnc1C(=O)Nc1ccc(CNC(=O)OC(C)(C)C)cc1)C(=O)OCc1ccccc1 | 32µM*
CCCCCCCCNC(C)C(O)c1ccc(SC(C)C)cc1 (centres undefined) | 35µM*!
CC(C)C[C@@H](CC(=O)N[C@H](CC(=O)N[C@@H]1CCCC[C@H]1C(=O)N[C@H](CC(=O)N[C@@H](CCC(=O)O)CC(=O)O)CC(C)C)C(C)C)NC(=O)[C@@H]1CNCC[C@H]1N | 6%
Cc1cc(N/N=C/c2ccccc2O)nc(-c2ccccc2O)n1 | -1%
Cc1cc(C(=O)CSc2nncs2)c(C)n1Cc1ccco1 | 14%
Cc1c(Cl)c([N+](=O)[O-])nn1CCCC(=O)N(Cc1ccccc1)Cc1ccccc1 | 3%
CCOC(=O)c1cc(NC(=O)COc2ccc([N+](=O)[O-])cc2)cc(C(=O)OCC)c1 | -1%
COc1ccc(N=c2oc3cc(O)ccc3cc2C(=O)Nc2ccccn2)cc1OC | 28µM*
CCN(CC)c1ccc(NC2CC(=O)N(CCc3ccc(OC)cc3)C2=O)cc1 (centres undefined) | 35µM*
CN(/N=C/c1ccc([N+](=O)[O-])o1)c1ccccc1 | 25µM*
Cn1c(O)c(C=Nc2ccc(N3CCOCC3)cc2)c(=O)n(C)c1=S | -3%
O=C1C(Cl)=C(N2CCC(C(=O)O)CC2)C(=O)c2ccccc21 | -10%[57.5 µM]
COc1ccc(C2CC(=O)Oc3c(C(CCN4CCN(c5ccccc5)CC4)c4ccc(N(C)C)cc4)c(OC)cc(OC)c32)cc1 (centres undefined) | 16µM*
COc1cccc(CS(=O)(=O)c2nnnn2-c2ccccc2)c1 | 20%
Fc1ccc(C(c2ccc(F)cc2)N2CCN(C/C=C\c3ccccc3)CC2)cc1 | -10%
COc1ccc(S(=O)(=O)N2CCCC2)c(Cl)c1Cl | 2%
COc1ccc2c(c1)C(=O)[C@@H](OC(=O)NS(=O)(=O)c1ccc(C)cc1)[C@H](c1ccc(OC)c(Br)c1)O2 | -7%
Cc1nc(NCc2ccccc2)c2nc(-c3ccccc3)n(CCN3CCCCC3)c2n1 | -4%
Cc1nc(N2CCOCC2)c2nc(-c3ccccc3)n(CCN(C)C)c2n1 | -1%
